We go through 60 compounds from PubChem BioAssay (Tox21).

Experiment [1] can be described thus: cAMP Responsive Elements (CRE) small molecule antagonists, cell-based qHTS assay: qHTS cell viability counter screen (AID 2060913). Further: nearly all actives have a fitted effect of over 40% in size. In outline: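 Cytotoxicity read in the same wells as the CRE-bla HEK293T antagonist assay: after 3 h compound with 0.25 uM NKH477 final and 2 h beta-lactamase substrate, CellTiter-Glo luminescence measured.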
On the technique in general: Quantitative high-throughput screening tests each substance at several concentrations.

Experiment [2] is described as follows: cAMP Responsive Elements (CRE) small molecule agonists, cell-based qHTS assay: qHTS cell viability counter screen (AID 2060914). Further: nearly all actives have a fitted effect of over 50% in size. In outline:
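Luminescence read-out (CellTiter-Glo, 30 min RT) of ATP-based viability in CRE-bla HEK 293T cells, run in the same wells as the β-lactamase reporter assay after 3 h compound treatment at 37 °C.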

Where “and” joins values, the source holds several entries; their conditions need not be identical. Identical values can stand only once. Results filed as inconclusive are left out. A number with no mark means an inactive call. Calls of active or inactive are those of the source. The call rests on the fitted dose curve; in most records, active means well fitted cell-killing curve with a large enough effect in the repeat runs; inconclusive means weak or mixed curves, or effect the other way; inactive means flat fitted curve, though single readings scatter.
Potency means the concentration at half of the fitted maximal effect.

Regarding `O=C(NCNC(=O)NC1C(=O)NC(=O)N1CO)NC1C(=O)NC(=O)N1CO` (stereo not given), the Potency entry in experiment [1] and in experiment [2] was “inactive” throughout.

Take `Clc1cccc(C(Cl)(Cl)Cl)n1`: the Potency entry in experiment [1] and in experiment [2] was “inactive” in each case.

For `CCOP(=S)(OCC)SCSP(=S)(OCC)OCC`, the Potency entry in experiment [1] and in experiment [2] was “inactive” each time.

As to `C=CC(=O)NC(C)(C)CC(C)=O`, the Potency entry in experiment [1] and in experiment [2] was “inactive” each time.

As for `O=c1oc2ccccc2c(O)c1Cc1c(O)c2ccccc2oc1=O`, the Potency result in experiment [1] and in experiment [2] was “inactive” each time.

Regarding `COP(=O)(OC)OC`, the Potency result in experiment [1] and in experiment [2] was “inactive” throughout.

For the compound `NNc1ccccc1`, the Potency entry in experiment [1] and in experiment [2] was “inactive” each time.

Take `CCCCCCCCCCCCOS(=O)(=O)O`: the Potency result in experiment [1] and in experiment [2] was “inactive” each time.

As for `Fc1ccc(Oc2ccnc3cc(Cl)cc(Cl)c23)cc1`, the Potency entry in experiment [1] and in experiment [2] was “inactive” in each case.

Consider `CCCC(C)(COC(N)=O)COC(N)=O`, for which the Potency entry in experiment [1] and in experiment [2] was “inactive” each time.

For `C[N+](C)(C)Cc1ccccc1`, the Potency result in experiment [1] and in experiment [2] was “inactive” each time.

Consider `O=C(O)c1c(Cl)ccc2cc(Cl)cnc12`, for which the Potency result in experiment [1] and in experiment [2] was “inactive” throughout.

With `CCCN(CCC)c1c([N+](=O)[O-])cc(C(C)C)cc1[N+](=O)[O-]`, the Potency entry in experiment [1] and in experiment [2] was “inactive” in each case.

In the case of `NNC(=O)c1cccnc1`, the Potency entry in experiment [1] and in experiment [2] was “inactive” each time.

Consider `COC12CC[C@@]3(C[C@@H]1C(C)(O)C(C)(C)C)[C@H]1Cc4ccc(O)c5c4[C@@]3(CCN1CC1CC1)[C@H]2O5` (stereo not given in full), for which the Potency in experiment [1] was 60.7 µM (active). In addition, the Potency entry in experiment [2] was “inactive”.

Regarding `CC(CC(C#N)(c1ccccc1)c1ccccc1)N(C)C` (stereo not given), the Potency result in experiment [1] and in experiment [2] was “inactive” in each case.

Take `CCC(=O)C(CCN(C)C)(c1ccccc1)c1ccccc1`: the Potency entry in experiment [1] and in experiment [2] was “inactive” each time.

On to `SCc1ccco1`, for which the Potency result in experiment [1] and in experiment [2] was “inactive” throughout.

For the compound `CC(C)(c1ccccc1)c1ccc(O)c(C(C)(C)c2ccccc2)c1`, the Potency in experiment [1] was 42.9 µM (active) and 54.5 µM (active); in experiment [2], 60.6 µM (active) and 61.1 µM (active).

As to `ClC(Cl)C(Cl)Cl`, the Potency result in experiment [1] and in experiment [2] was “inactive” throughout.

Take `[CH3][Sn]([Cl])([Cl])[Cl]`: the Potency entry in experiment [1] and in experiment [2] was “inactive” throughout.

For the compound `C=CC=O`, the Potency entry in experiment [1] and in experiment [2] was “inactive” throughout.

Consider `CCC/C(=N\OCC)C1=C(O)CC(CC(C)SCC)CC1=O` (stereo not given), for which the Potency entry in experiment [1] and in experiment [2] was “inactive” in each case.

In the case of `Cn1c(-c2ccccc2)cc(-c2ccccc2)[n+]1C`, the Potency result in experiment [1] and in experiment [2] was “inactive” each time.

For the compound `C[N+](C)=CCl`, the Potency entry in experiment [1] and in experiment [2] was “inactive” throughout.

With `CCCCCCCC[N+](C)(CCCCCCCC)CCCCCCCC`, the Potency was 8.62 µM (active) and 48.6 µM (active) in experiment [1]; 19.3 µM (active) and 30.6 µM (active) in experiment [2].

Take `CC[n+]1c(-c2ccccc2)c2cc(N)ccc2c2ccc(N)cc21`: the Potency entry in experiment [1] and in experiment [2] was “inactive” each time.

As to `COc1ccc(CO)cc1`, the Potency entry in experiment [1] and in experiment [2] was “inactive” throughout.

Take `CN(C)c1nc(=O)n(C2CCCCC2)c(=O)n1C`: the Potency entry in experiment [1] and in experiment [2] was “inactive” each time.

In the case of `Cc1cc(Cl)ccc1O[C@H](C)C(=O)O`, the Potency entry in experiment [1] and in experiment [2] was “inactive” in each case.

Take `Nc1cccc(Cl)c1`: the Potency entry in experiment [1] and in experiment [2] was “inactive” each time.

On to `COCCOCCO`, for which the Potency result in experiment [1] and in experiment [2] was “inactive” throughout.

For the compound `C#CCOS(=O)OC1CCCCC1Oc1ccc(C(C)(C)C)cc1` (stereo not given), the Potency result in experiment [1] and in experiment [2] was “inactive” in each case.

As to `CC1=C(C(=O)Nc2ccccc2)SCCO1`, the Potency result in experiment [1] and in experiment [2] was “inactive” each time.

Take `CCC1(CCC(C)C)C(=O)NC(=O)NC1=O`: the Potency result in experiment [1] and in experiment [2] was “inactive” throughout.

For `CC1(C)C(C=C(Cl)Cl)C1C(=O)OC(C#N)c1cccc(Oc2ccccc2)c1` (stereo not given), the Potency result in experiment [1] and in experiment [2] was “inactive” each time.

In the case of `CN(C)NC(=O)CCC(=O)O`, the Potency result in experiment [1] and in experiment [2] was “inactive” each time.

In the case of `NCc1cccnc1`, the Potency entry in experiment [1] and in experiment [2] was “inactive” throughout.

For `OCCOc1ccccc1`, the Potency result in experiment [1] and in experiment [2] was “inactive” each time.

Turning to `OC(O)C(Cl)(Cl)Cl`, the Potency result in experiment [1] and in experiment [2] was “inactive” each time.

For the compound `Cc1cc(C)cc(C)c1`, the Potency entry in experiment [1] and in experiment [2] was “inactive” each time.

Consider `C=CCBr`, for which the Potency result in experiment [1] and in experiment [2] was “inactive” each time.

As to `COc1ccc2c(C(=O)c3ccc(Cl)cc3)c(C)n(CC(=O)O)c2c1`, the Potency result in experiment [1] and in experiment [2] was “inactive” in each case.

With `CC[C@@H](CO)NC(=O)[C@@H]1C=C2c3cccc4[nH]cc(c34)C[C@H]2N(C)C1`, the Potency result in experiment [1] and in experiment [2] was “inactive” each time.

For the compound `COCC(=O)N(c1c(C)cccc1C)N1CCOC1=O`, the Potency entry in experiment [1] and in experiment [2] was “inactive” throughout.

`CCOC(=O)NC(O)C(Cl)(Cl)Cl` (stereo not given): the Potency result in experiment [1] and in experiment [2] was “inactive” each time.

On to `CCOC(=O)C(c1c(O)c2ccccc2oc1=O)c1c(O)c2ccccc2oc1=O`, for which the Potency entry in experiment [1] and in experiment [2] was “inactive” in each case.

For `O=c1c(C2CC(c3ccc(-c4ccc(Br)cc4)cc3)Cc3ccccc32)c(O)sc2ccccc12` (stereo not given), the Potency entry in experiment [1] and in experiment [2] was “inactive” each time.

`CNC(=O)N(C)c1nc2ccccc2s1`: the Potency result in experiment [1] and in experiment [2] was “inactive” each time.

In the case of `O=C(O)CCl`, the Potency entry in experiment [1] and in experiment [2] was “inactive” in each case.

Turning to `CC(Cl)(Cl)C(=O)O`, the Potency result in experiment [1] and in experiment [2] was “inactive” in each case.

Regarding `CCC(C)c1ccc(O)cc1` (stereo not given), the Potency entry in experiment [1] and in experiment [2] was “inactive” each time.

Regarding `CCCCNC(=O)OCC#CI`, the Potency entry in experiment [1] and in experiment [2] was “inactive” each time.

Take `NC(=O)C(Cl)(Cl)Cl`: the Potency entry in experiment [1] and in experiment [2] was “inactive” in each case.

As to `c1cc2c3c(cccc3c1)CC2`, the Potency result in experiment [1] and in experiment [2] was “inactive” each time.

`CCCN(CCC)C(=O)Cc1c(-c2ccc(Cl)cc2)nc2ccc(Cl)cn12`: the Potency entry in experiment [1] and in experiment [2] was “inactive” throughout.

For `c1coc(-c2nc3ccccc3[nH]2)c1`, the Potency entry in experiment [1] and in experiment [2] was “inactive” throughout.

As for `c1ccc(OCC2CO2)cc1` (stereo not given), the Potency entry in experiment [1] and in experiment [2] was “inactive” each time.

`Nc1ccccc1Cl`: the Potency result in experiment [1] and in experiment [2] was “inactive” throughout.

For the compound `N#Cc1ccccc1N`, the Potency entry in experiment [1] and in experiment [2] was “inactive” in each case.
